Bioassay records: PubChem, National Center for Advancing Translational Sciences (NCATS)
Rab9 promoter act: activators of Rab9 promoter | Potency, µM (titrated, usually from 9.22 µM), for the others: at the top dose activation, negative = inhibition, actives largely listed as activators | 2.8% of 320,000 active | Huh7 Rab9 promoter-luciferase reporter, luminescence, 24 h | AID 485297; note: % of control where 0% means no effect; nearly all actives have a fitted effect of over 60% in size
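Stable Rab9-luc Huh7, 1500 cells/well, 2 h settle; cmpd in DMSO, 24 h, 37 °C/5% CO2; luciferase reagent 10 min RT; luminescence.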
ELG1 genotoxic: genotoxicity induction in ELG1-luciferase HEK293T cells. AID 504466. HEK293T ELG1-luciferase reporter, luminescence, 16 h. 1.3% of 330,000 active. Potency, µM (titrated, usually from 46 µM), for the others: at the highest dose activity change, positive = activation, hits mostly activators; note: % of control where 0% means no effect; nearly all actives have a fitted effect of over 60% in size
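Step 1: seed 2,000 HEK293T ELG1-luciferase cells per well. Step 2: add compound or DMSO, incubate 16 hr at 37 °C. Step 3: ONE-Glo, 30 min at room temperature, read luminescence.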
NPC1 promoter act: activates the NPC1 promoter | Huh7 NPC1 promoter luciferase reporter, 24 h | Potency, µM (series often up to 9.22 µM), without a hit: at the highest dose activation, hits mostly activators | 2.4% of 320,000 active; note: % of control where 0% means no effect; nearly all actives have a fitted effect of over 60% in size
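Quantitative HTS used a cell-based reporter: Huh7 cells stably bearing the NPC1 promoter upstream of luciferase were treated with compounds for 24 h, and promoter activation was read as luminescence.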
SMN2 splice enh: increases expression of the SMN2 splice variant. 2.8% of 210,000 active. AID 1458. Potency, µM (series often up to 46.1 µM), for inactives: top-dose activity change, positive = activation, actives largely listed as activators. HEK293 SMN2-luciferase splicing reporter, luminescence, 30-36 h; note: % of control where 0% means no effect; nearly all actives have a fitted effect of over 55% in size
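HEK293 cells carry an SMN2 minigene-luciferase reporter in which exon 7 inclusion puts luciferase in frame. Cells were seeded at 2000 cells/well, attached for 10-12 hours, then exposed to compounds for 30-36 hours at 37C before ONE-Glo luminescence.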
FLuc modulator: inhibits or activates purified firefly luciferase, miR-21 counter-screen; purified FLuc, Km substrates, luminescence inhibition; P08659; 6.9% of 360,000 active; Potency, µM (titrated, usually from 57.5 µM), for inactives: at the top dose activity change, negative = inhibition, hits mostly inhibitors;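 note: plate controls were vehicle for no effect and reference inhibitor for full effect; nearly all actives have a fitted effect of over 55% in size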
Target sequence (P08659 whole entry, looked up): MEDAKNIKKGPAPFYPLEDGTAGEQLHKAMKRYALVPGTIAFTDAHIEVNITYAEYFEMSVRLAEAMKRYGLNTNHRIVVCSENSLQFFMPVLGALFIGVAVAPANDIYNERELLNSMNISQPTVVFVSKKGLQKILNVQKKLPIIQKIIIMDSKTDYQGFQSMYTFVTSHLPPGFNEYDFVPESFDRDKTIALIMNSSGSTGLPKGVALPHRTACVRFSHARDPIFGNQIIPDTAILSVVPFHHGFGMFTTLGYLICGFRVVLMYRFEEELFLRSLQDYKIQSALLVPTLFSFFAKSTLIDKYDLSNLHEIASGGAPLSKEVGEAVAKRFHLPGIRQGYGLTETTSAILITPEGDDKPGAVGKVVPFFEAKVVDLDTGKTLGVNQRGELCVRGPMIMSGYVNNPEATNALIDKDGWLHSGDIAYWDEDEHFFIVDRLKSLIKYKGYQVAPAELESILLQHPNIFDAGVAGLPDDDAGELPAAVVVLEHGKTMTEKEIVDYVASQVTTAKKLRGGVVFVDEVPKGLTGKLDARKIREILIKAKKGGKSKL
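Biochemical qHTS of compounds, final roughly 60 µM downward over six points, against 10 nM purified firefly luciferase using Km concentrations of substrates (10 uM D-luciferin, 10 uM ATP) in Tris acetate pH 7.5 buffer; luminescence output.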
ELG1 repair inh: blocks ELG1-dependent DNA repair in HEK293T cells; HEK293T ELG1-luciferase reporter, luminescence, 16 h; DNA damage induced by 5-fluorouridine; Potency, µM (top dose mostly 46.1 µM), for inactives: top-dose activity change, negative = inhibition, hits mostly inhibitors; 2.3% of 330,000 active; AID 504467; note: % is set by controls: 0 for no effect and ±100 for the full control effect; nearly all actives have a fitted effect of over 55% in size
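Luminescence from the luciferase reporter, measured 30 min after ONE-Glo reagent at room temperature, was the read-out. Beforehand, 2,000 cells per well were exposed for 16 hr at 37 °C to 5-fluorouridine together with compound or vehicle.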
Numbers without * were called inactive; ? = inconclusive; / = no result shown; [ ] = another dose, or the depositor's remark. A selection: hits, their analogues and other compounds. The true share with any hit is near 9.2%. Calls come from the whole dose curve; as a rule, active = well fitted curve in the direction sought with a large enough effect; inconclusive = small, poorly fitted or top-dose-only effect, or another doubt; inactive = no such curve, though single readings can be large; an effect the other way counts as inactive or inconclusive. Potency is the fitted concentration of half-maximal effect.

SMILES | Rab9 promoter act | ELG1 genotoxic | NPC1 promoter act | SMN2 splice enh | FLuc modulator | ELG1 repair inh
CCC(=O)Nc1cc(C(=O)OCC(=O)c2ccc(Cl)cc2Cl)ccc1C | -0.7% | -2.3% | -4.2% | 17.4% | 2.13µM* | 2.4%
CC1N(C)c2cc(NC(=O)c3ccco3)ccc2C1(C)C (stereo not given) | 1µM* | ? | 3.16µM* | 15.8µM* | 9.53µM* | ?
CSc1nnc(N2C(=O)C(O)=C(C(=O)c3ccco3)C2c2ccccc2)s1 (stereo not given) | 3.9% | -5.9% | -2.3% | / | -2.9% | -0.1%
O=C(Nc1nc2ccccc2s1)c1ccccc1[N+](=O)[O-] | ? | ? | ? | / | 16.9µM* | ?
CCOC(=O)c1c(C)[nH]c(C(=O)CN2C(=O)NC(CC)(c3ccccc3)C2=O)c1C (stereo not given) | 1.0% | -2.2% | 5.4% | -6.9% | -12.3% | 16.4µM*
CCn1cc(Br)c(C(=O)Nc2ccc(Cl)c(Cl)c2)n1 | 3.55µM* | ? | ? | ? | ? | ?
Cc1cccc(OCc2nnc(SCC(=O)N(c3ccccc3)C3CCS(=O)(=O)C3)o2)c1 (stereo not given) | -0.5% | -3.8% | -5.8% | / | / | -28.5%
COc1cc(/C=N/N=C(\N)c2nonc2N)cc(OC)c1O | 1.3% | ? | -0.8% | / | 9.53µM* | ?
Cc1cc2c(=O)oc(-c3ccccc3Br)nc2s1 | -3.2% | 2.4% | 0.5% | / | 7.57µM* | 3.4%
CC(NC(=O)CCc1nnc(Cc2cccc(C(F)(F)F)c2)o1)C1CC1 (stereo not given) | ? | ? | 13.8% | / | 26.9µM* | ?
Cc1c(CC(=O)O)c(=O)oc2cc(OCc3ccc(Cl)cc3)ccc12 | 14.6% | 6.3% | 12.0% | / | 8.49µM* | ?
Cc1ccn2c(Nc3ccc4c(c3)OCCO4)c(-c3ccc(Cl)s3)nc2c1 | / | / | / | 20.7% | 6.01µM* | /
Cc1cccc(C(=O)OCC(=O)Nc2c(C)n(C)n(-c3ccccc3)c2=O)c1 | 3.7% | 1.3% | -5.2% | / | 5.7% | 10.4%
Cc1ccc(OCC(O)Cn2c3ccccc3c3ccccc32)cc1 (stereo not given) | -4.9% | -2.1% | -5.0% | -15.9% | -2.2% | -23.9%
COc1ccc(OCC(=O)N/N=C(\C)c2ccc(OC)cc2)cc1 | 0.9% | 1.1% | -1.5% | -8.3% | 23.9µM* | -0.7%
Cn1c(=O)c2c(nc(N/N=C/c3cccnc3)n2Cc2ccc(F)cc2)n(C)c1=O | -0.2% | 1.1% | -3.2% | / | -0.2% | 2.3%
CC1(C)CC(=O)C2=C(C1)c1c(ccc3ncccc13)NC2c1cccs1 (stereo not given) | -23.6% | ? | -19.2% | 26.3% | -0.7% | 18.9%
Cc1nn(C)cc1/C=N/NC(=O)c1ccco1 | ? | 13.4% | 25.2% | / | 16.9µM* | ?
COc1ccc(CNC(=O)CCC(=O)N2CC3CCCN3c3ccccc32)cc1 (stereo not given) | / | / | / | / | -2.2% | /
Cc1cccc2c1-c1sc(C(=O)N3CCN(c4ccc(F)cc4)CC3)cc1CO2 | / | / | / | 10.6% | 6.0% | /
COCCn1c(=NC(=O)c2cc(-c3cccs3)nc3ccccc23)sc2cc(S(N)(=O)=O)ccc21 | -6.8% | -12.9% | -9.8% | -18.7% | 0.6% | 6.51µM*
Cc1cn2c(=O)cc(COc3ccc(NC(=O)c4cccc(F)c4)cc3)nc2s1 | / | / | / | -6.7% | 2.1% | /
CCN1CCC(N(Cc2ccc(F)cc2)C(=O)Nc2ccc(C)c(F)c2)CC1 | / | / | / | / | 0.6% | /
O=C(COc1ccc(F)cc1)Nc1nnc(S(=O)(=O)N2CCc3ccccc32)s1 | / | / | / | / | -6.0% | /
CCNC(=O)NC(=O)C(C)Oc1ccc(Br)cc1Br (stereo not given) | 23.0% | ? | 9.8% | ? | 16.9µM* | 26.3%
SMILES | Rab9 promoter act | ELG1 genotoxic | NPC1 promoter act | SMN2 splice enh | FLuc modulator | ELG1 repair inh
O=C(/C=C/c1ccc([N+](=O)[O-])cc1)NCc1cccs1 | -0.2% | 3.3% | -3.5% | -33.6% | ? | ?
CC1(C)Cc2c(C#N)c(NCCN3CCOCC3)nc(-c3ccco3)c2CO1 | 11.2% | -14.4% | -3.9% | 1.1% | -3.7% | ?
CC1=NN(C(N)=S)C(=O)C1N=Nc1c(C)cc(C)cc1C (stereo not given) | 25.9% | ? | -1.0% | -26.1% | ? | 27.4%
CN1C(=O)S/C(=C/c2cccnc2)C1=O | 3.1% | 3.5% | -1.7% | 2.7% | 2.2% | 17.7%
Cc1ccnn1-c1ccc(C(=O)NCc2ccccc2CN2CCOCC2)cc1 | / | -4.8% | / | / | / | ?
Nc1cccc(/C=C/c2ccncc2)c1 | 24.8% | 11.8% | ? | / | 16.9µM* | ?
CCCNC(=O)CSc1nc2nc(C)c(Cc3ccccc3Cl)c(C)n2n1 | / | / | / | -6.3% | 1.9% | /
COc1ccccc1NC(=O)N(Cc1ccco1)Cc1cc2cc(C)cc(C)c2[nH]c1=O | 2.4% | -3.8% | -1.9% | -15.2% | -26.7% | 18.4µM*
Cc1cccc(N(C)c2nc3ccccc3c3nnc(C)n23)c1 | / | / | / | / | -1.5% | /
Brc1ccccc1-c1nnc(SCc2nc3ccccc3s2)o1 | ? | ? | 21.9% | 14.1µM* | 7.57µM* | ?
NC(=O)c1ccsc1NC(=O)c1coc2ccccc2c1=O | 2µM* | 7.3µM* | ? | 11.2µM* | 2.39µM* | ?
CN(Cc1ccccc1)c1ccc2cc(S(=O)(=O)N3CCCCC3)ccc2n1 | / | / | / | / | -5.3% | /
NNC(=O)c1ccc(CSc2nc3ccccc3[nH]2)cc1 | 3.2% | 0.0% | -2.2% | 20.6% | -4.0% | -6.3%
Cc1noc(C)c1S(=O)(=O)N(C)C[C@H]1Oc2c(NC(=O)NC(C)C)cccc2C(=O)N([C@H](C)CO)C[C@@H]1C | / | 1.3% | / | / | / | 17.0%
CCOC(=O)CSc1nc2ccsc2c(=O)[nH]1 | 1.6% | 2.5% | 0.8% | / | -11.1% | 9.9%
O=C(CCSc1ccc(Cl)cc1)c1ccco1 | -2.1%[1.84 µM] | -8.6% | -2.3% | / | 21.3µM* | -9.2%
O=C(c1cccc(S(=O)(=O)N2CCCC2)c1)N1CCN(c2ncccn2)CC1 | 1.0% | 1.1% | -2.5% | -7.8% | 2.8% | 7.6%
CCc1ccc(Nc2nnc(SCC(=O)N(C)CC(=O)Nc3ccccc3CC)s2)cc1 | 0.1% | -2.0% | 2.9% | -18.4% | 6.75µM* | 18.4µM*
O=C(Cc1ccc(Br)cc1)NNC(=O)c1cccs1 | / | 1.5% | / | / | / | ?
CCN(CC)C(=O)c1cccc(NC(=O)c2cc(C3CC3)nc3c2cnn3C(C)C)c1 | -0.4% | -7.9% | 1.2% | / | 3.9% | ?
CCOC(=O)c1ccc2c(c1)[nH]c(=S)n2CC | ? | 20.6µM* | 18.4% | / | 19µM* | ?
Cc1c(CC(=O)N[C@@H](C)C(=O)O)c(=O)oc2cc3oc4c(c3cc12)CCCC4 | 1.1% | -3.0% | 0.4% | / | 16.9µM* | 1.9%
CC(=O)N1CCCN(Cc2cn(-c3ccc(C)cc3)nc2-c2ccc(F)cc2)CC1 | 1.4% | -0.4% | -6.3% | / | ? | -8.3%
